We go through seven molecules from PubChem BioAssay.

Structures are written as SMILES. A number with no mark means an inactive call. Calls of active or inactive are those of the source.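 The calls were made as follows, unless noted: active = normalized viability below 100% at a tested concentration; inactive = the rest.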

The first test can be described thus: ovarian cancer cell viability with rucaparib, profiling panel, oncology-focused library, rucaparib conditional (AID 1508598). As to conditions: patient-derived ovarian cancer cells, CellTiter-Glo viability, 144 h; at 5 µM; OCI-P5x cells; without rucaparib; active compounds read low. For orientation: ATP-based viability assays read luminescence as a measure of living cells.
A word on the viability: it is a read-out of living cells in per cent, often relative to untreated cells. Consider `CNC(=O)c1cc(Oc2ccc(NC(=O)Nc3ccc(Cl)c(C(F)(F)F)c3)c(F)c2)ccn1`, for which the viability is 121%. Consider `O=C(CCCCCCC(=O)Nc1ccc([C@H]2O[C@@H](CSc3nc(-c4ccccc4)c(-c4ccccc4)o3)C[C@@H](c3ccc(CO)cc3)O2)cc1)NO`, for which the viability was 108%. Consider `CNC(=O)c1cc(COc2nnc(Nc3ccc(Cl)cc3)c3ccoc23)ccn1`, for which the viability is 109%.

For `CS(=O)(=O)N1CCc2c(-c3cnc(N)nc3)nc(N3CCOCC3)nc21`, the viability is 16.9% (active). Take `Nc1ccn([C@@H]2O[C@H](CO)[C@@H](O)C2(F)F)c(=O)n1`: the viability is 17.7% (active).

A further test is described as follows: viability rescue of complex I mutant cybrids, primary screen, cell-based, galactose medium, ATP luminescence (AID 1645843;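 active = z-score of at least 1.8 in each of two replicates, scored against plate mean and spread of sample wells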;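 also: positive z means more ATP and so rescue of galactose-driven cybrid death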). As to conditions: complex I mutant cybrid cells, 72 h, active compounds read high.
As for `COc1cc2ncnc(Nc3cccc(Cl)c3)c2cc1OC`, the z-score was 1.23.

`Nc1ccn([C@@H]2O[C@H](CO)[C@@H](O)C2(F)F)c(=O)n1`: the z-score is -1.98. The same measure, in the same setting: the value for `CC(=O)Oc1cc2c(s1)CCN(C(C(=O)C1CC1)c1ccccc1F)C2` (stereo not drawn) was -1.04.
